Reference: PubChem BioAssay (EPA / NIEHS)
The source made the active and inactive calls. Rule for the calls: active = hit-call score of the fitted dose curve at least 0.9, where 1 is the maximum; inactive = score below 0.9.

These compounds were tested on TIMP metallopeptidase inhibitor 2 (TIMP2), TIMP2 (gene 7077) (assay: BSK_KF3CT_TIMP2: BioMAP Diversity Plus: KF3CT Assay for TIMP metallopeptidase inhibitor 2 (TIMP2) Biomarker Activity (AID 2283071)). Conditions: primary human keratinocytes with fibroblasts; actives raise or lower the signal.
Description: BSK_KF3CT is a cell-based, multiplexed-readout assay that uses keratinocytes and foreskin fibroblasts, a human skin primary cell co-culture, with measurements taken at 24 hours after chemical dosing in a 96-well plate.BSK_KF3CT_TIMP2 is an assay component measured in the BSK_KF3CT assay. It measures TIMP-2 antibody related to regulation of gene expression using ELISA technology.Data from the assay component BSK_KF3CT_TIMP2 was analyzed into 1 assay endpoint. This assay endpoint, BSK_KF3CT_TIMP2, was analyzed with bidirectional fitting relative to DMSO as the negative control and baseline of activity. Using a type of binding reporter, gain or loss-of-signal activity can be used to understand changes in the signaling as they relate to the gene TIMP2. Furthermore, this assay endpoint can be referred to as a primary readout, because this assay has produced multiple assay endpoints where this one serves a signaling function. To generalize the intended target to other relatable targets, this assay endpoint is annotated to the protease inhibitor intended target family, where the subfamily is metalloproteinase inhibitor.
The levels of cell surface (or secreted, indicated by the prefix "s") biomarker endpoints were measured by ELISA. Overt cytotoxicity to cells in confluent adherent cultures (all systems other than the BT system) was assessed by measuring total protein levels using sulforhodamine B (SRB) staining in parallel cultures at the time of biomarker measurements, indicated as SRB endpoints. For proliferation assays for adherent cell types, individual cell types are cultured at sub-confluence and relative cell numbers quantified by SRB staining at time points optimized for each system (48 h: 3C and CASM3C systems; 72 h: BT and HDF3CGF systems; 96 h: SAg system). SRB was performed by staining cells with 0.1% SRB after fixation with 10% TCA and reading wells at 560 nm.Viability and proliferation of PBMC (T cells) was quantified by Alamar Blue reduction for the SAg and BT systems. For PBMC viability (referred to as PBMC Cytotoxicity within the assay endpoint names), cells were plated (75,000/well in a 96-well plate) and then chemical samples added for 1 h before addition of activators, SEB and TSST-1 (20 ng/mL final concentration each). Cells were incubated for 90 h. Then, Alamar Blue (20 uL/well) (Invitrogen, Cat DAL1100) was added for 6 h, and the plates were read with a fluorescence microplate reader at 546/580 nm (excitation/emission). For PBMC proliferation, cells were plated and activated as above but incubated for only 16 h prior to addition of Alamar Blue. Plates were read after 6 h.

Row | Compound | outcome | AC50
1 | COc1ccc(C(=O)Nc2nc3ccccc3c(NCc3ccccc3)c2C#N)cc1 | inactive | 
2 | CCCCCCCCCCCCCCCCO | inactive | 
3 | CCCC(=O)O | inactive | 
4 | CC(C)OC(=O)C(C)(C)Oc1ccc(C(=O)c2ccc(Cl)cc2)cc1 | inactive | 
5 | O=C1O[C@H]([C@H](O)CO)C(O)=C1O | inactive | 
6 | CCOCCOCCO | inactive | 
7 | Cc1cc(Cc2ccc(N)c(C)c2)ccc1N | inactive | 
8 | OCC(O)CO | inactive | 
9 | O=C(O)c1[nH]n(-c2ccc(S(=O)(=O)O)cc2)c(=O)c1N=Nc1ccc(S(=O)(=O)O)cc1 | inactive | 
10 | NCCOCCOCCN | inactive | 
11 | NC1CCCCC1 | inactive | 
12 | CC(C)(C)c1ccccc1 | inactive | 
13 | COC(=O)CCCC(=O)OC | inactive | 
14 | CCCCCCC(C=O)=Cc1ccccc1 | inactive | 
15 | O=C1c2c(O)cccc2Cc2cccc(O)c21 |  | 20 µM (active)
16 | OCC(CO)n1cnc(-c2ccc(F)cc2)c1-c1ccnc(Oc2ccccc2)n1 | inactive | 
17 | CCCCCCCCCC[N+](C)(C)[O-] |  | 0.0209 µM (active)
18 | O=C(NS(=O)(=O)/C=C/c1cccs1)c1ccc(F)cc1Br | inactive | 
19 | CC(C)c1cccc(C(C)C)c1NC(=O)NS(=O)(=O)c1cc(C(C)(C)O)co1 | inactive | 
20 | CSc1ccc(Oc2ccc(S(N)(=O)=O)cc2CN(C)C)cc1C | inactive | 

Row | Compound | outcome | AC50
21 | CN(C)CCCN1c2ccccc2Sc2ccc(Cl)cc21 | inactive | 
22 | O=C(N[C@@H](c1ccccc1)[C@@H]1CCCCN1)c1cccc(C(F)(F)F)c1Cl |  | 12.4 µM (active)
23 | CCCCOC(=O)CCCCC(=O)OCCCC | inactive | 
24 | N[C@@H](Cc1c[nH]c2ccccc12)C(=O)O | inactive | 
25 | Cc1occc(=O)c1O | inactive | 
26 | COc1ccc(OC(F)(F)F)cc1CN[C@H]1CCCN[C@H]1c1ccccc1 | inactive | 
27 | CC(=O)[C@@]1(O)CC[C@H]2[C@@H]3CCC4=CC(=O)CC[C@]4(C)[C@H]3CC[C@@]21C | inactive | 
28 | CS(=O)(=O)c1ccc([C@@H](C[C@H]2CCC(=O)C2)C(=O)Nc2cnccn2)cc1Cl | inactive | 
29 | CCCCC(CC)COC(=O)CCCCCCCC(=O)OCC(CC)CCCC (stereo not given) | inactive | 
30 | Oc1ccccc1O | inactive | 
31 | O=C(O)CC(O)(CC(=O)O)C(=O)O | inactive | 
32 | Cc1cc(SC2=C(O)C[C@@](CCc3ccc(N)cc3)(C(C)C)OC2=O)c(C(C)(C)C)cc1CO | inactive | 
33 | CC(=O)O[C@]1(C(C)=O)CC[C@H]2[C@@H]3C=C(Cl)C4=CC(=O)[C@@H]5C[C@@H]5[C@]4(C)[C@H]3CC[C@@]21C | inactive | 
34 | C#CC(O)C(CC)CCCC (stereo not given) | inactive | 
35 | c1ccc2occc2c1 | inactive | 
36 | O=C1CCCCC1 | inactive | 
37 | CN(C)CCCN(C)CCCN(C)C | inactive | 
38 | CCCCCCC(CCCCCCCCCCC(=O)OCC(COC(C)=O)OC(C)=O)OC(C)=O (stereo not given) | inactive | 
39 | COC(=O)[C@H]1[C@H]2C[C@@H]3c4[nH]c5cc(OC)ccc5c4CCN3C[C@H]2C[C@@H](OC(=O)c2cc(OC)c(OC)c(OC)c2)[C@@H]1OC | inactive | 
40 | CCc1nc(N)nc(N)c1-c1ccc(Cl)cc1 | inactive | 
